# High-throughput results from PubChem BioAssay.
# PI5P4Ka inh: inhibitors of human PI5P4K alpha. P48426. PI5P4Kalpha enzyme, ADP-Glo luminescence, 60 min; hits give low values. max response, %. actives 1.2% (n = 330,000). AID 652105; active = max response of -50% or lower; inconclusive = between -30% and -50%; inactive = -30% or higher; note: value at the top dose of about 77 µM; % is set by controls: 0 for no effect and ±100 for the full control effect
#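 Reactions run in 0.038 M HEPES pH 7.4, 0.28 mM EGTA, 0.1% CHAPS and 5% DMSO, with PI5P4Kalpha, substrate, compound and 5 microM ATP final, one hour at room temperature. Readout is ADP-Glo luminescence.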
# Pol kappa inh: DNA polymerase kappa (human) inhibition. purified Pol kappa, fluorescent DNA synthesis assay, 10 min. AID 588579. Potency, µM (doses to about 107 µM), for the others: at the top dose activity, negative = inhibition, most hits filed as inhibitors. actives 0.53% (n = 400,000). Q9UBT6; note: potency is the fitted concentration of half-maximal effect; % is set by controls: 0 for no effect and ±100 for the full control effect
#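 First, compounds were pin-transferred onto 10 nM Pol kappa. After 15 min at room temperature, substrate was added to 50 nM final. Fluorescence was then measured kinetically at 0 and 10 min.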
# POLH inh: DNA polymerase eta (human) inhibition. Q9Y253. recombinant Pol eta, fluorescent DNA replication assay. Potency, µM (doses to about 114 µM), for inactives: top-dose activity change, negative = inhibition, usual class: inhibitors. actives 1.2% (n = 390,000). AID 588591; note: potency is the fitted concentration of half-maximal effect; % is set by controls: 0 for no effect and ±100 for the full control effect
# Target sequence (Q9Y253 whole entry, looked up): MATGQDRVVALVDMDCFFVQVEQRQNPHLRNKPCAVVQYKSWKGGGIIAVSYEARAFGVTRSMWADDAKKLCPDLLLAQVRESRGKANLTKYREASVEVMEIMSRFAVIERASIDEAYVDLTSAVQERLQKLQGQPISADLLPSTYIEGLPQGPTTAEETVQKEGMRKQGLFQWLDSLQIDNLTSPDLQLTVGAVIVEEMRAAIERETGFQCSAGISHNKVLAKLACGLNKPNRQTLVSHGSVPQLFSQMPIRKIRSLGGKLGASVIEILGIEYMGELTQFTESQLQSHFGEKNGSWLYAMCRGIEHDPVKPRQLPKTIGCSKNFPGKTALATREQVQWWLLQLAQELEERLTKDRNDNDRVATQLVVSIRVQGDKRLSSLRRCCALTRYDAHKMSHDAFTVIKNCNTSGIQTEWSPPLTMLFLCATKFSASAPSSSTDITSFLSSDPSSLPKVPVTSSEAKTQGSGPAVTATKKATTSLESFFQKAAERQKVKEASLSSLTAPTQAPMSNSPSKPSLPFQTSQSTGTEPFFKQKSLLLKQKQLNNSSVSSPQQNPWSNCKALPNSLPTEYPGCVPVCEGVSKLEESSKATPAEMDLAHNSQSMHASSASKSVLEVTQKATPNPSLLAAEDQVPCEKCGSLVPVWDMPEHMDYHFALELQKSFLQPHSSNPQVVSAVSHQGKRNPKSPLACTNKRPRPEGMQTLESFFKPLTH
#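 Pol eta (10 nM) was preincubated with compounds for 15 min at room temperature, after which fluorescent replication substrate (50 nM final) was added to start the reaction. Fluorescence was read kinetically at 0 and 10 min.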
# POLI inh: DNA polymerase iota (human) inhibition | Q9UNA4 | AID 588590 | actives 1% (n = 390,000) | Potency, µM (highest dose often 115 µM), for inactives: at the top dose activity, negative = inhibition, usual class: inhibitors | Pol iota fluorescent replication assay, 10 min; note: potency is the fitted concentration of half-maximal effect
#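 Fluorescent replication assay read twice, at 0 min and 10 min after adding 50 nM (final) substrate. Enzyme (10 nM) and compounds were first incubated 15 min at room temperature; enzyme-free buffer wells were negative controls.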
# POLB inh: blocks human DNA polymerase beta activity; Potency, µM (doses to about 114 µM), for the others: at the highest dose activity change, negative = inhibition, usual class: inhibitors; AID 485314; Pol beta primer extension/strand displacement, fluorescence kinetic; P06746; actives 1.3% (n = 340,000); note: potency is the fitted concentration of half-maximal effect; % is set by controls: 0 for no effect and ±100 for the full control effect
#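 Preincubation: enzyme (10 nM) with compound, 15 min, RT. Reaction: substrate added to 50 nM final. Reads: 0 and 10 min. Analysis: normalized, Hill fit.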
# WRN inhibitor: WRN helicase (human) inhibition. WRN helicase unwinding, fluorescent forked duplex, kinetic. Potency, µM (doses to about 114 µM), for the others: top-dose activity change, negative = inhibition, actives largely listed as inhibitors. actives 0.46% (n = 360,000). AID 651768; note: potency is the fitted concentration of half-maximal effect; % is set by controls: 0 for no effect and ±100 for the full control effect; nearly all actives have a fitted effect of over 55% in size
#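 Fluorescence dequenching readout, ex 525 nm/em 598 nm, kinetic mode: forked duplex DNA (100 nM final) with adjacent fluorophore and quencher unwound by WRN (20 nM final) with 2 mM ATP. Compound preincubation 15 min, room temperature.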
# PGK validate: validation of Trypanosoma brucei phosphoglycerate kinase inhibitors | shares compounds with Pol kappa inh | TbPGK coupled GAPDH assay, Kinase-Glo luminescence | Potency, µM (top dose mostly 57.5 µM), for inactives: top-dose activity change, negative = inhibition, hits mostly inhibitors | actives 79% (n = 500) | AID 686980; note: potency is the fitted concentration of half-maximal effect; % is set by controls: 0 for no effect and ±100 for the full control effect; nearly all actives have a fitted effect of over 65% in size
# Pol iota confirm: Human Pol iota inhibitor confirmatory assay | Pol iota primer extension, TAMRA/BHQ fluorescence | Potency, µM, actives largely listed as inhibitors | actives 77% (n = 1,500) | shares compounds with Pol kappa inh; note: potency is the fitted concentration of half-maximal effect
# An asterisk follows results filed as active; ? = inconclusive; nt = not tested or not shown; [ ] = dose if it differs, or a comment. Sampled rows, rich in hits. Any-hit rate of the full collection: about 2.8%. Unless noted, calls come from the whole dose curve; as a rule, active = well fitted curve in the direction sought with a large enough effect; inconclusive = small, poorly fitted or top-dose-only effect, or another doubt; inactive = no such curve, though single readings can be large; an effect the other way counts as inactive or inconclusive.
SMILES,PI5P4Ka inh,Pol kappa inh,POLH inh,POLI inh,POLB inh,WRN inhibitor,PGK validate,others
Cc1nc2sc(C(c3ccco3)N3CCC(Cc4ccccc4)CC3)c(O)n2n1 (stereo unspecified),-19.5,-28.4%,-11.5%,11.8%,0.0%,-4.3%,nt,
COc1ccc2nc(NC(=S)N(C)C)sc2c1,?,-15.2%,-10.4%,11.3%,0.6%,-31.0%,nt,
O=S(=O)(c1ccccc1)c1nc(-c2cccs2)oc1SCc1ccccc1F,nt,3.1%,-20.0%,-10.2%,-21.8%,nt,nt,
O=C(CNC(=O)c1ccc(S(=O)(=O)N2CCCCC2)cc1)N/N=C/c1ccco1,-7.2,-8.7%,-4.3%,?,3.1%,-21.2%[11.6 µM],nt,Pol iota confirm=11.9*
O=C(O)c1cn(C2CC2)c2cc(N3CCN(S(=O)(=O)c4ccc5c(c4)OCCO5)CC3)c(F)cc2c1=O,-3.5,-4.4%,79.4µM*,-23.2%,-8.0%,79.4µM*,nt,Pol iota confirm=26.7*
N/C(=N\OC(=O)c1cccs1)c1ccccc1,-24.0,-5.9%,-3.8%,-5.9%,-1.4%,-7.1%,16.3µM*,
CCN1CCN(c2ncc3c(n2)CCN(Cc2sccc2C)C3)CC1,nt,-3.0%[60.1 µM],5.7%,2.8%,16.9%,nt,nt,
CCNc1cc(N2CCN(C3CCCCC3)CC2)c2noc3c2c1C(=O)c1ccccc1-3,nt,-8.7%,4.7%,41.6%,17.5%,nt,nt,
Cc1cc(C)c2c(n1)sc1c(O)cc(=O)[nH]c12,nt,79.4µM*,79.4µM*,?,?,?,nt,Pol iota confirm=47.4*
CCCCCC(=O)Nc1cc(S(=O)(=O)O)cc2cc(S(=O)(=O)O)cc(O)c12,-86.1*,1.41µM*,-99.1%,1µM*,nt,6.31µM*,0.231µM*,
Cc1ccc(C)c(-c2cc(C(=O)Nc3nccs3)c3ccccc3n2)c1,nt,-6.6%,3.8%,10.2%,24.3%,-8.8%,nt,
COc1cc(/C=C(\C#N)C(=O)Nc2cccc(C(=O)O)c2)ccc1OCc1ccc(Cl)cc1,-10.2,?,56.2µM*,?,10µM*,-4.8%[11.6 µM],nt,Pol iota confirm=?
Cc1ccc(CNC(=O)c2nnn(CC(=O)Nc3cccc(C)c3C)c2N)cc1,0.7,-10.2%,?,15.4%,?,-15.8%[11.6 µM],nt,Pol iota confirm=26.7*
COc1cc(/C=N/Nc2nncn2/N=C/c2ccc(O)c(OC)c2)ccc1O,-22.6,-8.4%,-32.9%,20µM*,2.2%,-10.0%,?,
COc1ccc(/C=c2\sc3nc(=O)c(C)nn3c2=O)c(OC)c1,-1.6,-12.0%,15.3%,0.6%,-8.1%,1.1%,nt,
O=C(OCc1cc(=O)n2nc(C3CCCCC3)sc2n1)c1ccc(F)cc1,nt,6.2%,-13.2%,18.1%,11.8%,nt,nt,
O=C(/C=C/c1ccco1)N1CCc2ccccc21,?,0.4%,-7.1%,-27.2%,?,-2.3%,16.3µM*,
O=CC(O)C1OC(=O)C(O)C1O (stereo unspecified),?,50.1µM*,7.94µM*,44.7µM*,nt,-30.2%,3.26µM*,
Cc1ccc(NC(=O)CSc2nnnn2C2CCCC2)cc1S(=O)(=O)N1CCOCC1,-6.2,3.9%,1.3%,25.6%,nt,-4.8%,nt,
C#CCONC(=O)c1cc(OCC(F)(F)F)ccc1OCC(F)(F)F,2.0,4.3%,-15.9%,32.8%,13.0%,6.4%,nt,
O=C(Nc1cccc(F)c1)c1ccc2c(c1)N(Cc1ccccc1)C(=O)c1ccccc1S2(=O)=O,nt,-9.8%,-12.4%,13.7%,-17.2%,nt,nt,
CN(C)S(=O)(=O)Nc1cc(Cl)cc(Cl)c1,-29.6,1.4%,-17.4%,83.3%,36.1%,-19.0%,nt,
COc1ccc(/C=N\NC(=O)c2c(C)nc3ccc(Br)cn23)cc1,3.6,-32.5%,?,?,?,-2.8%,nt,Pol iota confirm=?
Clc1nc(Oc2ccccc2)nc(-c2cn(-c3ccccc3)c3ccccc23)n1,-10.5,12.4%,-11.5%,0.6%,-29.5%,-11.5%,nt,
O=C(c1coc(=O)c(Br)c1)N1CCOCC1,?,?,10µM*,?,6.31µM*,?,29.1µM*,
SMILES,PI5P4Ka inh,Pol kappa inh,POLH inh,POLI inh,POLB inh,WRN inhibitor,PGK validate,others
O=C(N/N=C/c1c[nH]c2ccc(Br)cc12)c1ccncc1,-4.6,-23.7%,?,56.2µM*,?,?,nt,Pol iota confirm=67*
COc1ccc(CCN2C(=O)NC(NC(=O)c3ccccc3OC)(C(F)(F)F)C2=O)cc1OC (stereo unspecified),nt,0.7%,-16.0%,17.0%,-23.6%,nt,nt,
COC(=O)c1ccccc1NC(=O)c1cc2ccccn2n1,nt,6.6%,-11.0%,17.6%,?,nt,nt,
Cc1ccc(Cl)cc1NC(=O)Nc1cn(CC(C)C)c(=O)c2ccccc12,nt,-21.5%,22.4µM*,?,7.4%,nt,3.5%,
COc1c(N2CCN(C(=S)NCc3ccccc3)C(C)C2)c(F)cc2c(=O)c(C(=O)O)cn(C3CC3)c12 (stereo unspecified),-13.6,?,31.6µM*,15.8µM*,28.2µM*,?,nt,Pol iota confirm=53.2*
CCCSc1ccc2nc(-c3ccccc3)cn2c1,-13.6,-27.7%,-11.7%,-11.6%,-0.3%,-30.9%,18.3µM*,
CCOC(=O)c1ccc(N2C(=O)c3n[nH]c(-c4cccs4)c3C2c2cccc(OC)c2)cc1 (stereo unspecified),nt,-3.2%,-23.6%,-15.4%,-0.4%,nt,nt,
O=C(O)CN1C(=O)/C(=C\c2cccc(OCc3ccccc3F)c2)SC1=S,-1.2,-11.7%,?,?,8.9%,-16.1%[57.1 µM],nt,
Cc1cc(C)c2cc3c(N)c(C(=O)Nc4c(C)[nH]c(=O)[nH]c4=O)sc3nc2c1,-23.3,-20.2%,44.7µM*,?,?,?,nt,Pol iota confirm=?
COC(=O)C1CCN(S(=O)(=O)c2ccc(N3CCCCS3(=O)=O)cc2)CC1,nt,1.5%[60.1 µM],-1.9%,9.1%,5.1%,nt,nt,
O=C(/C=C/c1c(F)cccc1Cl)c1ccc(O)cc1,-29.2,-9.5%,-23.0%,?,0.0%,-6.1%,nt,
CN(C)c1ccc(C(=O)Nc2sc(Nc3ccccc3)nc2C(N)=O)cc1,nt,-3.0%[60.1 µM],?,79.4µM*,?,nt,nt,Pol iota confirm=?
